{
  "source": "PubChem BioAssay AID1259240",
  "about": "(Keith Lab, Institute of Cancer Science, University of …, 2017)",
  "note": "Unmarked numbers belong to inactive results. The source made the active and inactive calls. Cut-off read from the data, not from the text of the source: active = fold change mostly below about -2 (no sharp cut-off); inactive = mostly above about -1.8.",
  "data": [
    {"experiment": "modulation of TERT promoter-driven luciferase – cell-based, luciferase reporter, human, primary screen (AID 1259240)", "details": "A2780 TERT promoter luciferase reporter, 16 h; at 20 µM, fold versus average of vehicle-only wells", "values": [
      {"compound": "Cc1ccc(-n2c(C)cc(/C=C3/SC(=S)N(CC(=O)O)C3=O)c2C)cc1", "fold change": "-5.22 (active)"},
      {"compound": "COc1cc(NC(=O)Nc2ccc3snnc3c2)cc(OC)c1OC", "fold change": -1.49},
      {"compound": "COc1cc(OC)c(-c2nc(-c3ccc(C)cc3)no2)cc1OC", "fold change": 1.55},
      {"compound": "Cc1ccccc1Nc1c(-c2ccccc2O)nc2cnccn12", "outcome": "active"},
      {"compound": "CC(C)Cc1nnc(NC(=O)CSc2nc(N)cc(=O)[nH]2)s1", "outcome": "active"},
      {"compound": "Cn1c(=O)c2c(SCC(=O)N3CCOCC3)nc(-c3ccco3)nc2n(C)c1=O", "fold change": 1.36},
      {"compound": "Cc1cc(Oc2ccccc2)nc(SCC(N)=O)n1", "fold change": 1.5},
      {"compound": "Cc1cc(C)c2c(=O)n(CC(=O)N3CCCC3)sc2n1", "fold change": 1.19},
      {"compound": "CCCOc1ccc(Cc2nn3c(=O)/c(=C\\c4cccc(OC(C)=O)c4)sc3nc2=O)cc1", "fold change": -1.43},
      {"compound": "CCOc1ccc(-n2c(C)c(C(C)=O)c3cc(OCC(N)=O)ccc32)cc1", "fold change": -1.01},
      {"compound": "CCCCN(C)C(=O)Cn1ncc2c3ccccc3n(C)c2c1=O", "fold change": 1.16},
      {"compound": "Clc1ccc2c(c1)C1CC(c3ccccc3)=NN1C(c1ccncc1)O2", "note": "(stereo not given)", "fold change": -1.13},
      {"compound": "CC(=O)N(C1=C(N(C)C)C(=O)c2ccccc2C1=O)c1cc(C)cc(C)c1", "fold change": -1.54},
      {"compound": "O=C(c1cccc(Cl)c1)N1CCN(c2ccc3nnc(-c4ccccc4)n3n2)CC1", "fold change": 1},
      {"compound": "COc1ccc(Nc2nc(N)nc(CSc3nccn3C)n2)cc1", "fold change": 1.57},
      {"compound": "CC1CCC(NC(=O)Cn2c(=O)c(C(F)(F)F)nc3ccccc32)CC1", "note": "(stereo not given)", "fold change": -1.07},
      {"compound": "O=c1/c(=C/c2c(F)cccc2Cl)sc2nc(-c3ccco3)nn12", "fold change": 1.03},
      {"compound": "COc1ccc(C2c3c(n[nH]c3C)C(=O)N2c2ccc(Br)cc2)c(OC)c1", "note": "(stereo not given)", "fold change": -1.34},
      {"compound": "c1ccc2c(c1)OCC(CNc1nnc(Cc3ccncc3)c3ccccc13)O2", "note": "(stereo not given)", "fold change": -1.37},
      {"compound": "Nc1cc(-c2ccccc2)nn1S(=O)(=O)c1ccc(Br)cc1", "fold change": 1.63},
      {"compound": "O=S(=O)(NCc1ccccn1)c1cccc2cccnc12", "fold change": -1.29},
      {"compound": "CCOc1ccc(N2CC(O)=C(c3nc4ccccc4c(=O)[nH]3)C2=N)cc1", "outcome": "inactive"},
      {"compound": "CC(C)C(NS(=O)(=O)c1ccc2c(c1)oc(=O)n2C)C(=O)N1CCN(c2ccccc2F)CC1", "note": "(stereo not given)", "fold change": 1.1},
      {"compound": "COc1nnc(-c2ccc(N3CCCCC3)c(N)c2)c2ccccc12", "fold change": -1.98},
      {"compound": "O=C(CSc1ncnc2ccccc12)NC1CCCCC1", "fold change": 1.03},
      {"compound": "COc1ccccc1N1CCN(S(=O)(=O)c2cccc3cccnc23)CC1", "fold change": -1.29},
      {"compound": "C=CCOc1ccc(-c2nc3s/c(=C\\c4ccc(OC(C)=O)c(OC)c4)c(=O)n3n2)cc1", "fold change": 1.33},
      {"compound": "O=C(Nc1nnc(N2CCCCC2)s1)Nc1ccccc1Cl", "fold change": "-2.93 (active)"},
      {"compound": "O=C(CSc1c2c(nc3cc(Cl)ccc13)CCCC2)Nc1nccs1", "fold change": "-3.17 (active)"},
      {"compound": "CCOC(=O)/C(=N\\OC)c1cn2cc(Br)ccc2n1", "fold change": 1.2},
      {"compound": "Cc1nc2ncccn2c1-c1csc(Nc2ccc(Cl)cc2)n1", "fold change": "-2.31 (active)"},
      {"compound": "O=C(CC(=O)Nc1ccccn1)Nc1ccc2nc3n(c(=O)c2c1)CCCCC3", "fold change": -1.11},
      {"compound": "CCS(=O)(=O)N1CCN(Cc2c[nH]c3ccccc23)CC1", "fold change": -1.08},
      {"compound": "CCS(=O)(=O)Nc1ccc(C2=NN(S(C)(=O)=O)C(c3ccco3)C2)cc1", "note": "(stereo not given)", "fold change": -1.18},
      {"compound": "CCN1C(=O)N(CC)C2C1N(C(C)=O)C(=O)N2C(C)=O", "note": "(stereo not given)", "fold change": -1.76},
      {"compound": "CCCN(CCC)S(=O)(=O)c1ccc2c(c1)oc(=O)n2CC(=O)OCC", "fold change": -1.16},
      {"compound": "COc1ccc2[nH]cc(S(=O)(=O)c3ccc(C)cc3)c(=O)c2c1", "fold change": 1.08},
      {"compound": "C=CCn1c(SCC(=O)N2CCCCC2)nc2sc3c(c2c1=O)CCC3", "fold change": -1.53},
      {"compound": "Cc1cc(C(=O)NC2CCCCC2)on1", "fold change": 1.39},
      {"compound": "CC(=O)c1cccc(Nc2nc(-c3c(C)nc4cc(C)ccn34)cs2)c1", "fold change": "-2.84 (active)"}
    ]}
  ]
}
